Bioassay records as filed in PubChem BioAssay.
Most compounds without a hit are left out; they make up all but 14% or so of the library.
HCV inh – inhibitors of hepatitis C virus infection; Huh7.5.1 HCVcc-Cre infection, luciferase reporter, 44 h; Potency, µM (highest dose often 41.8 µM), actives largely listed as inhibitors; 340,000 tested, 3.4% active
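Cells (1,000/well) were plated 4 h before compound, then infected with HCVcc-Cre virus (~0.5 moi). After 44 h further culture, infection was read as luciferase luminescence following a 15 min substrate incubation at room temperature.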
Lassa entry inh – inhibitors of Lassa virus binding or cell entry; Potency, µM (top dose mostly 37.9 µM), actives largely listed as inhibitors; 300,000 tested, 1.2% active; Lassa virus pseudotype entry inhibition, cell reporter; calls by dose curve; tested in HEK293 cells; note: nearly all actives have a fitted effect of over 50% in size
Pf growth 48h – P. falciparum growth inhibition at 48 hours (one generation) | 310,000 tested, 5.9% active | Potency, µM (titrated, usually from 28.7 µM), actives largely listed as inhibitors | P. falciparum luciferase growth in erythrocytes, 48 h | AID 504832
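Compounds are pin-transferred into medium, infected erythrocytes (2% hematocrit, 0.1% parasitemia final) are added, and plates sit one parasite generation at 37 C in 5% CO2. Detection reagent is then added and luminescence measured.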
Pf growth 96h – P. falciparum growth inhibition at 96 hours | P. falciparum luciferase reporter growth, 96 h | Potency, µM (doses to about 28.7 µM), actives largely listed as inhibitors | AID 504834 | 320,000 tested, 6.9% active
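Two parasite generations (96 h, 37 C, 5% CO2) of compound exposure in infected erythrocytes (0.05% parasitemia, 2% hematocrit). Luciferase-reporter P. falciparum; decreased luminescence indicates inhibited growth, aimed at apicoplast-acting delayed death.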
MARV entry inh – inhibitors of Marburg virus binding or cell entry. Marburg virus pseudotyped entry inhibition, cell reporter. AID 540276. 300,000 tested, 1.8% active. Potency, µM (top dose mostly 37.8 µM), actives largely listed as inhibitors; calls by dose curve; tested in HEK293 cells
HCMV antiviral – human cytomegalovirus inhibition | HFF cells, HCMV-luciferase reporter, 72 h; stronger effect = lower value | 410,000 tested, 4.5% active | activity change, negative = inhibition, % at 57.5 µM; in the data active = activity change below about -60%; inconclusive = no clear call, values can overlap the other calls; inactive = above about -39%
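Two-dose cell screen: HFF monolayers treated with compounds and infected with luciferase-expressing HCMV at 1 PFU/cell, 72 h at 37C, then lysed for luciferase measurement.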
Hits are given with their value; n = inactive; u = inconclusive; x = no result given. Unless noted, calls come from the whole dose curve; as a rule, active = well fitted inhibition curve with a large enough effect; inconclusive = small, poorly fitted or top-dose-only effect, or another doubt; inactive = no such curve, though single readings can be large or run the other way.

SMILES	HCV inh	Lassa entry inh	Pf growth 48h	Pf growth 96h	MARV entry inh	HCMV antiviral
NC(=S)N/N=C/c1cccnc1	x	x	n	n	x	x
COc1ccc(N(CC(=O)N2CCOCC2)S(C)(=O)=O)cc1OC	n	n	n	13.1µM	n	n
CC(=O)c1cccc(S(=O)(=O)Nc2ccc3nc(C)sc3c2)c1	n	n	n	n	n	u
CC(CC(=O)Nc1nccs1)c1ccccc1 (stereo not drawn)	n	n	u	u	n	n
CCCCn1cc(C(=O)c2cc(Br)ccc2O)cc(C#N)c1=O	11µM	u	1.7µM	2.1µM	u	n
CCCN(CCC)CCCNC(=O)c1nn(-c2cccc(OC)c2)c(=O)c2ccccc12	n	x	u	11.7µM	x	n
CCOC(=O)N1CCN(C(=O)Cc2ccc(-n3c(=O)[nH]c4ccccc4c3=O)cc2)CC1	n	n	n	9.3µM	n	n
O=C(/C=C/c1ccc([N+](=O)[O-])cc1)c1ccccc(=O)c1O	7.9µM	u	x	x	u	-95
CCOC(=O)c1oc2ccc(S(=O)(=O)n3nc(-c4cc(OC)c(OC)c(OC)c4)cc3N)cc2c1C	n	n	13.1µM	n	n	n
Cc1ccc(C(=O)Nc2ccc(-c3csc(C)n3)cc2)cc1	u	u	n	n	n	u
COCCNc1nnc(SCC(=O)Nc2sc3c(c2C(=O)c2ccccc2)CCCC3)s1	2.5µM	u	u	9.3µM	u	-86
COc1cc(NC(=O)C2(C)CCCN2C(=O)C(C)C)cc(OC)c1OC (stereo not drawn)	x	x	x	x	x	n
O=C(O)c1ccccc1C(=O)c1ccc(F)c(F)c1	n	x	x	x	x	n
CCOc1ccc(CCNC(=O)CN2CCN(Cc3ccc(Cl)cc3)C2=O)cc1OCC	x	n	x	x	5µM	n
Brc1ccc(OCCCCN2CCCCC2)cc1	n	x	n	5.22µM	x	n
CC(C)(C)n1nnnc1C(c1ccc(C(F)(F)F)cc1)N(Cc1ccccc1)Cc1ccco1 (stereo not drawn)	u	u	u	n	u	-81.6
O=C(COc1ccccc1)NC1CC(=O)N(c2ccc3c(c2)OCCO3)C1 (stereo not drawn)	x	n	x	x	x	n
Nc1nonc1-n1nnc(C(=O)N/N=C/c2cccc(Cl)c2)c1CN1CCCCCC1	n	x	x	x	x	n
Cc1nonc1OCCNCc1c(C(=O)N(C)C)nc2ccc(Cl)cn12	n	n	u	n	u	n
CCSc1nc2n(n1)C(c1ccc(Cl)cc1Cl)C(C(=O)Nc1ccccc1C)=C(C)N2 (stereo not drawn)	x	n	x	x	x	-91
COc1ccc2oc(C(=O)OCC(=O)NC3CCS(=O)(=O)C3)c(C)c2c1 (stereo not drawn)	x	x	x	x	x	n
O=C1CCCC2=C1Sc1ccc(Cl)cc1N2	11.2µM	x	n	n	x	n
O=C(CSCc1ccc(Cl)cc1)Nc1ccc(S(=O)(=O)N2CCCCCC2)cc1	n	n	u	13.1µM	u	n
CC(=O)C1=C(C)NC(SCC(=O)Nc2nc3ccccc3s2)=C(C#N)C1c1ccc(Cl)cc1 (stereo not drawn)	u	n	7.4µM	6.6µM	n	n
COc1cc(NC(=O)CN2C(=O)CN(C)C2=O)c(C)cc1[N+](=O)[O-]	n	u	u	n	u	n
SMILES	HCV inh	Lassa entry inh	Pf growth 48h	Pf growth 96h	MARV entry inh	HCMV antiviral
CN(Cc1ccccc1)c1ccc(C(CC(N)=O)NC(=O)c2ccc(Br)cc2)cc1[N+](=O)[O-] (stereo not drawn)	u	x	u	n	x	n
COc1cc(S(=O)(=O)Nc2ccc(C(=O)NCC(=O)O)cc2)ccc1NC(C)=O	u	n	n	n	n	n
O=C(c1ccccc1)N1CCOC12CCN(c1ncc(C(F)(F)F)cc1Cl)CC2	n	u	u	x	n	-61
Nc1[nH]c(C(=O)c2ccccc2)c(-c2ccccc2C(F)(F)F)c1C(=O)NCc1cccc2ccccc12	x	x	x	x	x	n
CC(C)(C)c1ccc(C2=NC(C)(C)N(CC(=O)Nc3ccc(F)c(F)c3)C2=O)cc1	x	n	x	x	n	n
COC(=O)c1cc2c(-c3ccccc3)c(C)c3ccccn3c-2c1C(=O)OC	u	u	x	u	u	n
Cc1ccc(C(NC(=O)C2CCN(CCCOc3ccccc3)CC2)c2ccccn2)cc1 (stereo not drawn)	x	x	x	x	x	n
